# Screens as filed in PubChem.
# SENP8 block-1 – inhibitors of human SENP8 protease | Q96LD8 | recombinant SENP8, Nedd8 substrate fluorescence | inhibition, % at 20 µM | 360,000 tested, 0.64% active; in the data active means inhibition mostly above about 40%, no sharp cut-off; inactive means mostly below about 27%
# Target sequence (Q96LD8 whole entry, looked up): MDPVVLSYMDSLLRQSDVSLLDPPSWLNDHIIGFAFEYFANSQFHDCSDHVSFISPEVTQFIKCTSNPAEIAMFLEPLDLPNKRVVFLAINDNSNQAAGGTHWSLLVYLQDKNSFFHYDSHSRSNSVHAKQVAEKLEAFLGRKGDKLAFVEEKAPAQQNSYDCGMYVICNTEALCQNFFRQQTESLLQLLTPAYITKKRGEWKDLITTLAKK
# SENP7 inh – SENP7 protease inhibition; recombinant SENP7, Z-RLRGG-aminoluciferin luminescence, 40 min; inhibition, % at 5 µM; 330,000 tested, 1.5% active;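 active means inhibition above about 50% at the single test dose, limit read from the data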;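 further: plate controls were DMSO with enzyme for no effect and no enzyme buffer wells for full effect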
# Target sequence (Q9BQF6 706-1050 limits assumed): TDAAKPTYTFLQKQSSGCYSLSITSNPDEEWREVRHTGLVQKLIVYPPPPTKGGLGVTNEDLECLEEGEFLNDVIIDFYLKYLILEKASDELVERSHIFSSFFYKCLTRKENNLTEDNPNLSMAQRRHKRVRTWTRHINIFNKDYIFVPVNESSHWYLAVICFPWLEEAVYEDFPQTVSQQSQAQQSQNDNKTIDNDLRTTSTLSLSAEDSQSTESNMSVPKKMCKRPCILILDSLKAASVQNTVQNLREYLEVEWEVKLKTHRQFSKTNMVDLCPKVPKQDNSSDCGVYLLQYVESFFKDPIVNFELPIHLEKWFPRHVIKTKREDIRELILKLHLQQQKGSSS
# PPC-1+TRAIL kill – kills PPC-1 cancer cells in the presence of TRAIL; PPC-1 cells + TRAIL, ATPLite viability luminescence; cell killing (% activity), % at 4 µM or 5 µM; 220,000 tested, 0.41% active; AID 1443;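 active means cell killing above 50% in the first pass at 4 µM, then a duplicate retest at 5 µM averaging 50% or more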;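 further: plate controls were cells with TRAIL plus DMSO for no effect and medium-only wells lacking cells for full effect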
# C8 TRAIL sens – sensitizes caspase-8 expressing cells to TRAIL. NB7+C8 cells + TRAIL, ATPlite viability luminescence. inhibition (viability loss, TRAIL sensitization), % at 10 µM. 360,000 tested, 1% active. AID 624354;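 active means compounds causing at least 50% loss of cell viability in the single-dose screen, relative to plate controls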
# SENP6 block – SENP6 protease inhibition | Q9GZR1 | Recombinant SENP6 catalytic domain, aminoluciferin luminescence | inhibition, % at 10 µM | 330,000 tested, 1.8% active | AID 2599;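 active means inhibition above about 50% at the single tested dose, limit read from the data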;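 further: plate controls were DMSO wells with enzyme for no effect and DMSO wells lacking enzyme for full effect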
# SENP8 block-2 – inhibitors of human SENP8 protease. Q96LD8. purified SENP8, Z-RLRGG-aminoluciferin cleavage, luminescence. inhibition, % at 10 µM. 330,000 tested, 1.2% active; in the data active means inhibition above about 50%
# SENP8 conf – human SENP8 inhibition, confirmed | Recombinant SENP8, Z-RLRGG-aminoluciferin luminescence, 60 min | 6,200 tested, 40% active | AID 488912 | inhibition, % at 12.5 µM | shares compounds with SENP7 inh;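 active means mean inhibition across replicates above about 50%, limit read from the data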
# SENP6 confirm – human SENP6 inhibition, confirmed. recombinant SENP6, Z-RLRGG-aminoluciferin luminescence. 6,200 tested, 58% active. shares compounds with SENP7 inh. inhibition, % at 12.5 µM
# SENP7 confirm – confirmation of human SENP7 protease inhibitors. shares compounds with SENP7 inh. recombinant SENP7, Z-RLRGG-aminoluciferin luminescence, 40 min. inhibition, % at 12.5 µM. 6,200 tested, 69% active. AID 488917
# Casp3 SENP sel – inhibits human caspase-3 in SENP selectivity test; AID 488918; inhibition, % at 12.5 µM; shares compounds with SENP7 inh; 6,200 tested, 60% active; purified caspase-3, Z-DEVD-aminoluciferin luminescence, 60 min;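 active means mean inhibition above about 50%, limit read from the data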;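 further: plate controls were enzyme with DMSO for no effect and wells without caspase-3 for full effect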
# SENP luc ctr – luminescence interference (SENP counter-screen) | AID 488919 | inhibition, % at 12.5 µM | shares compounds with SENP7 inh | Pre-incubated SENP8/Z-RLRGG-aminoluciferin, luciferase luminescence interference | 6,200 tested, 39% active;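 active means mean inhibition above about 50% when retested at one dose, limit read from the data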;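 further: plate controls were DMSO wells with completed reaction for no effect and substrate without enzyme for full effect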
# An asterisk follows results filed as active; i = inactive; . = not tested or not shown; ! = not active in a repeat. A selection: hits, their analogues and other compounds. The true share with any hit is near 3%.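 How the source made its calls, unless noted: active means mean inhibition above about 50% in the one-dose retest (limit read from the data); inactive means the rest.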
SMILES,SENP8 block-1,SENP7 inh,PPC-1+TRAIL kill,C8 TRAIL sens,SENP6 block,SENP8 block-2,SENP8 conf,SENP6 confirm,SENP7 confirm,Casp3 SENP sel,SENP luc ctr
O=C(Nc1ccc(-c2nc3ccccc3o2)cc1)C1CCCO1 (stereo not given),-292,91*,-33,59*,94*,80*,91*,92*,100*,93*,48
COc1cc(/C=C2\C(=O)N(c3ccc(S(N)(=O)=O)cc3)N=C2C)ccc1OC(=O)c1ccco1,57*,70*,16,0,76*,26,12,35,-2,5,-1
COc1ccc(Cl)cc1-c1cc(C(=O)Nc2ccc(Br)cc2)[nH]n1,9,.,.,11,.,.,.,.,.,.,.
Cc1cc(S(=O)(=O)NCc2ccccc2)ccc1OCC(=O)NCc1ccncc1,4,-10,.,6,-2,-9,.,.,.,.,.
CCOC(=O)c1ccc(S(=O)(=O)NNC(=O)c2ccc3c(c2)nc(C)n3CC)cc1,4,3,11,0,-11,-3,.,.,.,.,.
COc1ccccc1-c1nnc(Nc2nc3c(OC)cccc3s2)o1,-316,76*,7,30,34,-30,-17,-11,32,49,44
Nc1ccc2nn(-c3cccc4ccccc34)nc2c1,-490,77*,22,12,79*,85*,-3,27,16,6,7
O=c1oc2cc(O)ccc2cc1-c1ccccc1,-363,88*,.,5,90*,91*,94*,94*,99*,92*,92*
Oc1c(Br)cc(Br)cc1/C=N/Nc1ccc(Cl)nn1,12,.,.,9,.,.,.,.,.,.,.
COc1ccc(/C=N/OCC(=O)Nc2nc3ccccc3s2)cc1OC,21,75*,18,5,87*,70*,11,78*,94*,64*,51*
CCOc1ccc(N=Nc2c(=O)[nH]n3c(=O)cc(C)[nH]c23)cc1,38,95*,30,37,96*,92*,97*,98*,102*,98*,93*
CCC(C)(C)c1ccc2c(c1)C(=O)c1ccccc1C2=O,14,77*,43,36,93*,79*,10,84*,86*,96*,80*
CCC1(c2ccc(F)cc2)NC(=O)N(CC(=O)Nc2ccc(-c3nc4ccc(C)cc4s3)cc2)C1=O (stereo not given),-266,-1,35,33,58*,-12,3,-3,14,18,17
Cc1cc(C(=O)Nc2ccc(Br)cc2)cs1,6,60*,.,26,41,5,2,22,28,42,3
CCS(=O)(=O)NCc1csc(-c2ccccc2)n1,8,-1,2,-6,0,1,.,.,.,.,.
COc1cc(NC(C)CCCN)c2ncccc2c1Oc1ccccc1 (stereo not given),-13,30,22,-1,74*,34,15,28,18,9,3
CN(CC(=O)Nc1ccccc1Br)C(=O)c1sccc1-c1ccccc1,3,-15,.,-17,-15,-15,.,.,.,.,.
Cc1ccc(NC(=O)n2ncc3c(C)cccc32)c(C)c1,15,0,.,-12,-10,-12,.,.,.,.,.
C[C@@H]1CN([C@H](C)CO)C(=O)CCCn2nncc2CO[C@@H]1CN(C)S(C)(=O)=O,23,.,.,6,.,.,.,.,.,.,.
O=C(N/N=C/c1ccncc1)c1cccc(S(=O)(=O)N2CCCC2)c1,16,2,.,-4,-3,5,.,.,.,.,.
Cc1ccc(NC(=O)/C(Cl)=C/c2ccccc2)cc1C,14,81*,11,20,86*,67*,2,80*,96*,54*,37
CCCS/C(N)=N/N=C/c1cc(C)ccc1O,32,11,32,25,53*,10,20,17,59*,20,17
COc1ccc(C(=O)Nc2ccccc2C(=O)N/N=C/c2cccc3ccccc23)cc1,-30,63*,90*,95*,60*,4,-11,22,42,45,2
O=C(Nc1nc2cc3c(cc2s1)OCCO3)c1ccco1,-465,100*,.,88*,97*,96*,97*,98*,102*,97*,96*
CCC(=O)c1coc2ccc(O)cc12,-19,-12,.,-7,9,-8,.,.,.,.,.
SMILES,SENP8 block-1,SENP7 inh,PPC-1+TRAIL kill,C8 TRAIL sens,SENP6 block,SENP8 block-2,SENP8 conf,SENP6 confirm,SENP7 confirm,Casp3 SENP sel,SENP luc ctr
CCCc1cc(-c2ccc3c(c2)COc2c4ccccc4nn2-3)on1,-196,91*,.,33,93*,89*,25,36,38,64*,12
CCC(C(=O)N1CCOCC1)n1nc(C)c2sc3ccccc3c2c1=O (stereo not given),7,3,.,10,-8,-9,.,.,.,.,.
COc1ccccc1/C=N/Nc1cc(N(C)C)nc(N(C)C)n1,-74,49,-2,-1,38,22,.,.,.,.,.
Cc1occc1C(=O)Nc1ccc2c(c1)CCC2,5,93*,9,22,91*,86*,92*,92*,99*,94*,92*
Cc1ccc(-n2nnc(-c3cnc4ccccc4c3)n2)cc1,-5,79*,14,36,34,26,13,17,25,46,12
CC[N+]1(CC)CC2=Cc3c(ccc4ccccc34)C(C)C2C1 (stereo not given),-68,-6,-7,-10,-2,3,.,.,.,.,.
COC(=O)c1ccc(COc2ccc3c4c(c(=O)oc3c2)CCC4)o1,-126,58*,13,-21,77*,70*,14,17,3,1,-5
CCC(C)c1ccccc1NC(=O)C(C)N(C)Cc1cccc(OC)c1 (stereo not given),2,8,8,4,-8,-2,.,.,.,.,.
CC(C)Cc1cc(C(=O)Nc2ccc3c(c2)OCO3)no1,9,53*,16,27,66*,40,17,39,80*,60*,8
O=C(NCCC(=O)N1CCC2(CC1)NCCc1[nH]cnc12)c1cccc(Br)c1,2,0,.,-11,-19,-3,.,.,.,.,.
Cc1nn2cc(-c3ccc(Cl)cc3)cnc2c1Cl,15,76*,-3,-21,-27,-9,10,8,19,36,7
Nc1nc(-c2ccc(-c3ccccc3)cc2)cs1,-418,73*,8,59*,-16,68*,11,82*,97*,55*,28
